Compound activity: PubChem, Broad Institute
An excerpt weighted towards active compounds, which were near 2.9% of everything screened.
Wnt bcat act: activators of Wnt/beta-catenin signaling. Wnt/beta-catenin reporter cell assay, activator, plate reader. activation, % at 9.35 µM. 1.2% of 300,000 active. AID 743398; in the data active means activation above about 30%, passing the limit was not always enough; inconclusive means no clear call, values can overlap the other calls
MITF act: increases MITF-driven TRPM1 promoter luciferase signal. 0.75% of 300,000 active. activation, % at 12.5 µM. SK-MEL-5 TRPM1-promoter luciferase, 24 h; % of positive control, neutral wells = 0. AID 588334;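 active means mean activation of at least 80% with every replicate also reaching 80%; inconclusive means mean reaches 80% but some replicate falls short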
PvdQ acylase: P. aeruginosa PvdQ acylase inhibition. purified PvdQ acylase, fluorescence plate reader. inhibition, % at 10 µM. 0.063% of 340,000 active; in the data active means inhibition above about 30%, passing the limit was not always enough; inconclusive means no clear call, values can overlap the other calls
Glyco luc inh: blocks N-linked glycosylation in D54 reporter cells; D54 ERlucT glycosylation luciferase reporter, 24 h; percent of 100 nM tunicamycin response; reporter increase, % at 12.5 µM; 0.23% of 360,000 active;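 active means mean luciferase reporter signal, scaled so untreated is 0 and the glycosylation-blocking control 100, at or above a set limit in every replicate; inconclusive means mean reaches the limit but not every replicate does; inactive means mean below the limit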;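 further: luciferase carries N-glycosylation sites so blocking glycosylation raises the light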
esBAF inh: inhibitors of esBAF chromatin remodeling in mouse ES cells; reporter increase, % at 12.5 µM; AID 602393; 2% of 350,000 active; Bmi1-luciferase knock-in reporter, 24 h; 100% = twice the neutral-well signal; in the data active means activation above about 40%; inconclusive means no clear call, values can overlap the other calls;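 further: a rise in the Bmi1 reporter signal indicates esBAF inhibition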
Vif imaging: HIV Vif inhibition; HEK293T cells, Vif self-association by quenched fluorescence, imaging, 24 h; inhibition, % at 7.49 µM; 0.35% of 340,000 active; AID 602346; in the data active means inhibition above about 50%, passing the limit was not always enough; inconclusive means no clear call, values can overlap the other calls; inactive means below about 31%
Numbers stand for hits.

O=C(Cc1cccnc1)N1CCCCN2[C@H](CO)[C@@H](c3ccc(C#CC4CCCC4)cc3)[C@H]2C1 was read as esBAF inh inactive.
`CCN1[C@@H]2Cn3c(ccc(-c4cccc(OC)c4)c3=O)[C@H]1[C@@H](C(=O)OC)[C@@H]2CO` gave esBAF inh inactive.
For O=C1NC(=O)N(Cc2ccccc2)C(=O)/C1=C/C=C/c1ccco1 the results were Wnt bcat act inactive, MITF act inactive, PvdQ acylase inactive, Glyco luc inh 32 and Vif imaging inactive.
For Fc1cccc(F)c1-c1nc(-c2ccc(Cl)cc2)no1 the results were Wnt bcat act 65, PvdQ acylase inactive, Glyco luc inh inactive, esBAF inh 64 and Vif imaging inactive.
Screening N#CCCn1cc(C(=O)Nc2ccc([N+](=O)[O-])cc2)c(-c2ccc3c(c2)OCCO3)n1 returned Wnt bcat act inactive, MITF act inactive, PvdQ acylase inactive, Glyco luc inh inactive and Vif imaging inactive.
Screening Cc1cc(C(=O)Nc2ccc3c(c2)OCCO3)nn1C(C)(C)C returned Wnt bcat act 56, PvdQ acylase inactive, Glyco luc inh inactive, esBAF inh inactive and Vif imaging inactive.
For COC(=O)[C@H]1[C@H](CO)[C@H]2Cn3c(ccc(/C=C/c4ccccc4)c3=O)[C@@H]1N2CC1CCCC1 the results were esBAF inh inactive.
For CC(C)N1C(=O)/C(=C/C=C/c2ccco2)C(=O)N(Cc2ccco2)C1=O the results were Wnt bcat act inactive, MITF act inactive, PvdQ acylase inactive, Glyco luc inh 30, esBAF inh inactive and Vif imaging inconclusive.
Screening Cc1cc(C(=O)Nc2ccccc2)nn1C(C)(C)C returned Wnt bcat act 37, PvdQ acylase inactive, Glyco luc inh inactive and Vif imaging inactive.
For O=C(Cc1ccncc1)N1CCCCN2[C@H](C1)[C@H](c1ccc(C#Cc3ccccc3F)cc1)[C@@H]2CO the results were esBAF inh inactive.
Fc1cccc(-c2ccc3c(c2)CNCc2cnnn2-3)c1 was read as Wnt bcat act inactive, Glyco luc inh inactive, esBAF inh 43 and Vif imaging inactive.
For Cc1ccc(OCCOc2cccc(C=C3C(=O)NC(=O)NC3=O)c2)cc1 the results were Wnt bcat act 37, MITF act inactive, PvdQ acylase inactive, Glyco luc inh inactive, esBAF inh inactive and Vif imaging inactive.
Screening COc1ccc(CN2C(=O)NC(=O)/C(=C\c3ccco3)C2=O)cc1 returned Wnt bcat act inactive, MITF act inactive, PvdQ acylase inactive, Glyco luc inh inactive, esBAF inh inactive and Vif imaging inactive.
Screening O=C(Cc1ccccc1)OCC(=O)c1ccccc1 returned Wnt bcat act inactive, MITF act inactive, PvdQ acylase inactive, Glyco luc inh inactive, esBAF inh inactive and Vif imaging inactive.
`COC(=O)[C@H]1[C@H](CO)[C@H]2Cn3c(cccc3=O)[C@@H]1N2C(=O)C1CC1` gave esBAF inh inactive.
Screening O=C(C1CCN(c2nc3ccc(Br)cc3s2)CC1)N1CCC2(CC1)OCCO2 returned MITF act inactive, PvdQ acylase inactive, Glyco luc inh inactive, esBAF inh 64 and Vif imaging inactive.
`COC(=O)[C@@H]1[C@@H](CO)[C@@H]2Cn3c(ccc(-c4ccncc4)c3=O)[C@H]1N2S(=O)(=O)c1ccccc1C` gave esBAF inh inactive.
COc1ccc(CC2(CCc3ccncc3)C(=O)NC(=O)NC2=O)cc1OC was read as Wnt bcat act 37, MITF act inactive, PvdQ acylase inactive, Glyco luc inh inactive, esBAF inh inactive and Vif imaging inactive.
COc1ccc(C(=O)N/N=C/C23CC[C@@H](O)CC2(O)CC[C@@H]2[C@@H]3CCC3(C)C(C4=CC(=O)OC4)CCC23O)cc1 (stereo not given in full) was read as Wnt bcat act inactive, MITF act inactive, PvdQ acylase inactive, Glyco luc inh 38, esBAF inh inactive and Vif imaging inactive.
Cc1cc(N=Nc2ccccc2C)ccc1N was read as Wnt bcat act 55, MITF act inactive, PvdQ acylase inactive, Glyco luc inh inactive, esBAF inh inactive and Vif imaging inactive.
`NC(=O)c1cc(N2CC2)c([N+](=O)[O-])cc1[N+](=O)[O-]` gave Wnt bcat act inactive, MITF act inactive, PvdQ acylase inactive, Glyco luc inh inactive, esBAF inh inactive and Vif imaging 78.
COC(=O)[C@H]1[C@H](CO)[C@H]2Cn3c(ccc(/C=C/c4ccccc4)c3=O)[C@@H]1N2C(=O)C1CCC1 was read as esBAF inh inactive.
`C=CCN1C(=O)NC(=O)/C(=C\c2ccc(-c3ccccc3[N+](=O)[O-])o2)C1=O` gave Wnt bcat act 48, MITF act inactive, PvdQ acylase inactive, Glyco luc inh inactive and Vif imaging inactive.
c1cc2c(cc1-c1ccc3c(c1)OCO3)CNCc1cnnn1-2 was read as Wnt bcat act inactive, Glyco luc inh inactive, esBAF inh 51 and Vif imaging inactive.
`CC(C)CC#Cc1ccc([C@@H]2[C@H](CO)N3CCCCN(C(=O)Cc4ccccn4)C[C@@H]23)cc1` gave esBAF inh inactive.
Screening CC12CC[C@H]3[C@@H](CCC4(O)C[C@H](O)CCC34/C=N/NC(=O)c3ccc(O)cc3)C1(O)CCC2C1=CC(=O)OC1 (stereo not given in full) returned Wnt bcat act inactive, MITF act inactive, PvdQ acylase inactive, Glyco luc inh inactive, esBAF inh inactive and Vif imaging inactive.
For c1ccc(-c2ccc3c(c2)CNCc2cnnn2-3)cc1 the results were Wnt bcat act inactive, Glyco luc inh inactive, esBAF inh inactive and Vif imaging inactive.
For O=C(Cc1ccccc1)OCn1nnc2ccccc2c1=O the results were Wnt bcat act inactive, MITF act inactive, PvdQ acylase inactive, Glyco luc inh inactive, esBAF inh inactive and Vif imaging 140.
Screening CC12CC[C@H]3[C@@H](CCC4(O)C[C@H](O)CCC34/C=N/NC(=O)c3ccccc3F)C1(O)CCC2C1=CC(=O)OC1 (stereo not given in full) returned Wnt bcat act inactive, MITF act inactive, PvdQ acylase inactive, Glyco luc inh inactive, esBAF inh inactive and Vif imaging inactive.
Screening O=C1NC(=O)N(Cc2ccco2)C(=O)/C1=C/c1ccc(-c2cccc([N+](=O)[O-])c2)o1 returned MITF act inactive, PvdQ acylase inactive, Glyco luc inh inactive and Vif imaging inactive.
For CC12CC[C@H]3[C@@H](CCC4(O)C[C@H](O)CCC34/C=N/NC(=O)c3ccccc3O)C1(O)CCC2C1=CC(=O)OC1 (stereo not given in full) the results were Wnt bcat act inactive, MITF act inactive, PvdQ acylase inactive, Glyco luc inh 32, esBAF inh inactive and Vif imaging inactive.
Cc1cccc(C(O)(C(=O)O)c2ccccc2)c1 (stereo not given) was read as Wnt bcat act inactive, MITF act inactive, PvdQ acylase inactive, Glyco luc inh inactive and Vif imaging inactive.
